Source: ChEMBL document CHEMBL1961873, “Compounds: GSK PKIS; Assays: Nanosyn kinase panel” (2012)

Experiments:
[1] = target: Rho-associated protein kinase 1 (Homo sapiens) (UniProt Q13464); settings: at 1 µM;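 further: reported values are mean percent inhibition of ROCK1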
[2] = target: Rho-associated protein kinase 2 (Homo sapiens) (UniProt O75116); settings: at 0.1 µM
[3] = target: Rho-associated protein kinase 2 (Homo sapiens) (UniProt O75116); settings: at 1 µM
[4] = target: Ribosomal protein S6 kinase alpha-1 (Homo sapiens) (UniProt Q15418); settings: at 0.1 µM
Sequence of Ribosomal protein S6 kinase alpha-1 (Homo sapiens) (Q15418 whole entry): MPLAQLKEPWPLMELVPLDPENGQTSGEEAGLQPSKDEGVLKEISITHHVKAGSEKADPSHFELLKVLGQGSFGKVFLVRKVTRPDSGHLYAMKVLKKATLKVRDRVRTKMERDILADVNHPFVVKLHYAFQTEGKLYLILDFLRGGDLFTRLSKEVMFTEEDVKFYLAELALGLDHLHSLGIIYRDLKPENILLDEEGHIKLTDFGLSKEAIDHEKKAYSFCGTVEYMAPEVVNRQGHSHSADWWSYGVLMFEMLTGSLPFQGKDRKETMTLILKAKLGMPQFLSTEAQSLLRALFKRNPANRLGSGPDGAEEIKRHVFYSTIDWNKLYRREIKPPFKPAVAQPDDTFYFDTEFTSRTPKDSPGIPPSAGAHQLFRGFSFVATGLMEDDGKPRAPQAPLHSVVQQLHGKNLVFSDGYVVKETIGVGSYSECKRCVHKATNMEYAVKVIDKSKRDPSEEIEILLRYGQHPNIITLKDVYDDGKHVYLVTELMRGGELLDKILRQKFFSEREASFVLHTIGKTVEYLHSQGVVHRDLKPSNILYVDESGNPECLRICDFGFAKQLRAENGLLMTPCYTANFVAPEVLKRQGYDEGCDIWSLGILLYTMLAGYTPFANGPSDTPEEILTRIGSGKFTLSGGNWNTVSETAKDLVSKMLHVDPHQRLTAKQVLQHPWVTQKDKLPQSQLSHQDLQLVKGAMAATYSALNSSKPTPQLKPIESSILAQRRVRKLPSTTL

[5] = target: Ribosomal protein S6 kinase alpha-1 (Homo sapiens) (UniProt Q15418); settings: at 1 µM
[6] = target: Ribosomal protein S6 kinase alpha-3 (Homo sapiens) (UniProt P51812); settings: at 0.1 µM
Sequence of Ribosomal protein S6 kinase alpha-3 (Homo sapiens) (P51812 whole entry): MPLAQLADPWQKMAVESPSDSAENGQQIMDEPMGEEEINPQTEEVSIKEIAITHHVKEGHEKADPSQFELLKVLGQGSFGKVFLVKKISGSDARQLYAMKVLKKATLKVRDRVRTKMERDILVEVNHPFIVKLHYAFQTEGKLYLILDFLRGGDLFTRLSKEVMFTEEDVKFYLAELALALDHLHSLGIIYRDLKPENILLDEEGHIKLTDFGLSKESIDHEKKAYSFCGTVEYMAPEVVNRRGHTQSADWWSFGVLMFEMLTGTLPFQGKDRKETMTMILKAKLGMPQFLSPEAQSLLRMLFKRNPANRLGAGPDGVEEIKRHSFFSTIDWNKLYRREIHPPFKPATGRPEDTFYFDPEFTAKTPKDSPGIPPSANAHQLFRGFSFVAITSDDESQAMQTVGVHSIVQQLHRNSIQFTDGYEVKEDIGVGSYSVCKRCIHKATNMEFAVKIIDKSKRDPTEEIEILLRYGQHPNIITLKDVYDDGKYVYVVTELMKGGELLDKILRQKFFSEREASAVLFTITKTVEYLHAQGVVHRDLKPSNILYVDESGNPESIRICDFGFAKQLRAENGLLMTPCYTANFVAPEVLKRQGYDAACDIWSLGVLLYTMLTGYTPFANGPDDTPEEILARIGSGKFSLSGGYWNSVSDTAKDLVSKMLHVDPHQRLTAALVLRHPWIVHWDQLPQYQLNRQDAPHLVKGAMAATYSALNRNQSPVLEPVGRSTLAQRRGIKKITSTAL

[7] = target: Ribosomal protein S6 kinase alpha-3 (Homo sapiens) (UniProt P51812); settings: at 1 µM
[8] = target: Ribosomal protein S6 kinase alpha-2 (Homo sapiens) (UniProt Q15349); settings: at 0.1 µM
[9] = target: Ribosomal protein S6 kinase alpha-2 (Homo sapiens) (UniProt Q15349); settings: at 1 µM
[10] = target: Ribosomal protein S6 kinase alpha-6 (Homo sapiens) (UniProt Q9UK32); settings: at 0.1 µM
Sequence of Ribosomal protein S6 kinase alpha-6 (Homo sapiens) (Q9UK32 whole entry): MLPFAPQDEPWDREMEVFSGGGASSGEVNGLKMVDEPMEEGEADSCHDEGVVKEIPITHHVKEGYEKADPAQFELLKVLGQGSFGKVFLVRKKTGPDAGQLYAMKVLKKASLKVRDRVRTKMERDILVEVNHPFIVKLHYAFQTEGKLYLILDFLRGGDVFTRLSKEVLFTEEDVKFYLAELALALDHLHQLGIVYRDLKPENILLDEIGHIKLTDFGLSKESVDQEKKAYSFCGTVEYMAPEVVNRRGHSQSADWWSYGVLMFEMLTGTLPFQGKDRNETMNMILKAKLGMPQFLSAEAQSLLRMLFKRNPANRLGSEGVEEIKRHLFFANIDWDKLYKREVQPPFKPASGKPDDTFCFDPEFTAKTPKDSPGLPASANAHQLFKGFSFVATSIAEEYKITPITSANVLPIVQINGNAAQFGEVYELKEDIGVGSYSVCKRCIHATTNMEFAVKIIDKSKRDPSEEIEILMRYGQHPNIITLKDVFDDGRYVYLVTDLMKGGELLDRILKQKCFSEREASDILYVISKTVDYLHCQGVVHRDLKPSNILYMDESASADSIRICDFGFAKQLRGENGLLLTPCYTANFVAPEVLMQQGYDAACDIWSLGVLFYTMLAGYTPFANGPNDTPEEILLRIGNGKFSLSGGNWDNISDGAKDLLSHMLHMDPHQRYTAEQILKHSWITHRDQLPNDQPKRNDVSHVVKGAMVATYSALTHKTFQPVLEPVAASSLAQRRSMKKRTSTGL

[11] = target: Ribosomal protein S6 kinase alpha-6 (Homo sapiens) (UniProt Q9UK32); settings: at 1 µM
[12] = target: T1, Serine/threonine-protein kinase Sgk1 (Homo sapiens) (UniProt O00141); settings: at 0.1 µM
T1 sequence (whole entry): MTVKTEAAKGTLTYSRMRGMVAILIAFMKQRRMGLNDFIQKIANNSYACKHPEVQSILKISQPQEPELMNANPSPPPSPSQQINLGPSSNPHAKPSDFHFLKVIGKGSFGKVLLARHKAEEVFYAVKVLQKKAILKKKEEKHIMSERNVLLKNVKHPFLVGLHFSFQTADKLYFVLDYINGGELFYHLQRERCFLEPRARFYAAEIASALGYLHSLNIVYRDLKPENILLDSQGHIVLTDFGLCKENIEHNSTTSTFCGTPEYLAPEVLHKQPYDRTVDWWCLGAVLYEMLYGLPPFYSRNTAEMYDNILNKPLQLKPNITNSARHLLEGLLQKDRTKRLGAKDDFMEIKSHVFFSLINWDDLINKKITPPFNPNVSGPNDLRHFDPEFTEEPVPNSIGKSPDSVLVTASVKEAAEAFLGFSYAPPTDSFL

[13] = target: T1, Serine/threonine-protein kinase Sgk1 (Homo sapiens); settings: at 1 µM
[14] = target: T2, Serine/threonine-protein kinase Sgk2 (Homo sapiens) (UniProt Q9HBY8); settings: at 0.1 µM
T2 sequence (whole entry): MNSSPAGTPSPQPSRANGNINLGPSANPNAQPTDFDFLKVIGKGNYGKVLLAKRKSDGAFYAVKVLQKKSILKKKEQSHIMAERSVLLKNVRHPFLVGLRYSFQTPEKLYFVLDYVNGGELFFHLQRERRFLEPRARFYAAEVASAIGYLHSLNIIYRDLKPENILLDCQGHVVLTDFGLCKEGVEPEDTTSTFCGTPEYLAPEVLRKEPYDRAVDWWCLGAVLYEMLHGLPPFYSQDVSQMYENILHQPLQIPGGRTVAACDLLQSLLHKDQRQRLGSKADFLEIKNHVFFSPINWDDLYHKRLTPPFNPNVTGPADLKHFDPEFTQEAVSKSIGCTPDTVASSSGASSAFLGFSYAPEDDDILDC

[15] = target: T2, Serine/threonine-protein kinase Sgk2 (Homo sapiens); settings: at 1 µM
[16] = target: T3, Serine/threonine-protein kinase Sgk3 (Homo sapiens) (UniProt Q96BR1); settings: at 0.1 µM
T3 sequence (whole entry): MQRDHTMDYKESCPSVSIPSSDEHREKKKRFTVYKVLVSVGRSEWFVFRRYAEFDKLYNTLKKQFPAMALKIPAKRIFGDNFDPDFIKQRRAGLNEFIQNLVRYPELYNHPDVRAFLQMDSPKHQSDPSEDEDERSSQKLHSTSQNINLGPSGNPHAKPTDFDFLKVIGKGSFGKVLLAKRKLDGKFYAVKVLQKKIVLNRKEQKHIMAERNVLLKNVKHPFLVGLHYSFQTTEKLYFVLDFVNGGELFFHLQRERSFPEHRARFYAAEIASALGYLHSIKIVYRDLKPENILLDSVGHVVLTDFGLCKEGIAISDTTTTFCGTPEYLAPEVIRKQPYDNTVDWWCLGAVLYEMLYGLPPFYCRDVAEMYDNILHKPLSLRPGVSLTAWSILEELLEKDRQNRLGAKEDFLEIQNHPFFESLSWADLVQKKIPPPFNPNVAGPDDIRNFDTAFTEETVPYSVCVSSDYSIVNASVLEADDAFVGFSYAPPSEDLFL

[17] = target: T3, Serine/threonine-protein kinase Sgk3 (Homo sapiens); settings: at 1 µM
[18] = target: 5'-AMP-activated protein kinase catalytic subunit alpha-1 (Homo sapiens) (UniProt Q13131); settings: at 0.1 µM
Sequence of 5'-AMP-activated protein kinase catalytic subunit alpha-1 (Homo sapiens) (Q13131 whole entry, looked up): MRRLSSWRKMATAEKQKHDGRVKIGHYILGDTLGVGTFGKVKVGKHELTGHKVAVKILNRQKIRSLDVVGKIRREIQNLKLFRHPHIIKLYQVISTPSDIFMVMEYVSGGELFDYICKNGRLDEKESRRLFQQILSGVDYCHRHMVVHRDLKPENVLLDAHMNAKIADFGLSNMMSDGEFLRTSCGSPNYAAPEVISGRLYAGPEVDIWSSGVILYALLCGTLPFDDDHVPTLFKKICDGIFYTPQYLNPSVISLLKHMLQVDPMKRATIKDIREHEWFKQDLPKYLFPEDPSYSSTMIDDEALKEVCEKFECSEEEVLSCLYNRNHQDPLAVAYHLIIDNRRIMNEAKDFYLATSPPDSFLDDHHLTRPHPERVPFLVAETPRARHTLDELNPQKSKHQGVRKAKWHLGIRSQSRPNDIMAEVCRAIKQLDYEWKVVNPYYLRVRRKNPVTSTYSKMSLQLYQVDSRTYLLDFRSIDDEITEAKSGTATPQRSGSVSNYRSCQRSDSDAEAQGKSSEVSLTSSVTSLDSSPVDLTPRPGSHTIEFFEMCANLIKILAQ

[19] = target: 5'-AMP-activated protein kinase catalytic subunit alpha-1 (Homo sapiens) (UniProt Q13131); settings: at 1 µM
[20] = target: 5'-AMP-activated protein kinase catalytic subunit alpha-2 (Homo sapiens) (UniProt P54646); settings: at 0.1 µM;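 further: mean inhibition measured on the AMPK complex of alpha2, beta1 and gamma1 subunits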
Sequence of 5'-AMP-activated protein kinase catalytic subunit alpha-2 (Homo sapiens) (P54646 whole entry, looked up): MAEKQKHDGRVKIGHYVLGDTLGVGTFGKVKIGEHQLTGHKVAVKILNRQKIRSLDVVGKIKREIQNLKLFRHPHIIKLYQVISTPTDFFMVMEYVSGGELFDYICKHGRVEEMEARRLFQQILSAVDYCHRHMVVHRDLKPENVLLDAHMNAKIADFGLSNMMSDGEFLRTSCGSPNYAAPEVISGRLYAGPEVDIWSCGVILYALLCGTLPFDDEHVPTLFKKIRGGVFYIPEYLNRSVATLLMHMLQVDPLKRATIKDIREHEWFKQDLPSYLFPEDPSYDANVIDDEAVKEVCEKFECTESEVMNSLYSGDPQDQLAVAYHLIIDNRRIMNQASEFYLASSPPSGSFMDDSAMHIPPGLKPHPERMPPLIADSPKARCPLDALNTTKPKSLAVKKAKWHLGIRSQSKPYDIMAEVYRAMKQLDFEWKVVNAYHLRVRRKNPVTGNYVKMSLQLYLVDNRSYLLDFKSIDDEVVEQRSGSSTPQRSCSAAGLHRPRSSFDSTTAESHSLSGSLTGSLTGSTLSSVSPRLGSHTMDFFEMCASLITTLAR

Sequence of Rho-associated protein kinase 1 (Homo sapiens) (Q13464 2-1354 limits assumed): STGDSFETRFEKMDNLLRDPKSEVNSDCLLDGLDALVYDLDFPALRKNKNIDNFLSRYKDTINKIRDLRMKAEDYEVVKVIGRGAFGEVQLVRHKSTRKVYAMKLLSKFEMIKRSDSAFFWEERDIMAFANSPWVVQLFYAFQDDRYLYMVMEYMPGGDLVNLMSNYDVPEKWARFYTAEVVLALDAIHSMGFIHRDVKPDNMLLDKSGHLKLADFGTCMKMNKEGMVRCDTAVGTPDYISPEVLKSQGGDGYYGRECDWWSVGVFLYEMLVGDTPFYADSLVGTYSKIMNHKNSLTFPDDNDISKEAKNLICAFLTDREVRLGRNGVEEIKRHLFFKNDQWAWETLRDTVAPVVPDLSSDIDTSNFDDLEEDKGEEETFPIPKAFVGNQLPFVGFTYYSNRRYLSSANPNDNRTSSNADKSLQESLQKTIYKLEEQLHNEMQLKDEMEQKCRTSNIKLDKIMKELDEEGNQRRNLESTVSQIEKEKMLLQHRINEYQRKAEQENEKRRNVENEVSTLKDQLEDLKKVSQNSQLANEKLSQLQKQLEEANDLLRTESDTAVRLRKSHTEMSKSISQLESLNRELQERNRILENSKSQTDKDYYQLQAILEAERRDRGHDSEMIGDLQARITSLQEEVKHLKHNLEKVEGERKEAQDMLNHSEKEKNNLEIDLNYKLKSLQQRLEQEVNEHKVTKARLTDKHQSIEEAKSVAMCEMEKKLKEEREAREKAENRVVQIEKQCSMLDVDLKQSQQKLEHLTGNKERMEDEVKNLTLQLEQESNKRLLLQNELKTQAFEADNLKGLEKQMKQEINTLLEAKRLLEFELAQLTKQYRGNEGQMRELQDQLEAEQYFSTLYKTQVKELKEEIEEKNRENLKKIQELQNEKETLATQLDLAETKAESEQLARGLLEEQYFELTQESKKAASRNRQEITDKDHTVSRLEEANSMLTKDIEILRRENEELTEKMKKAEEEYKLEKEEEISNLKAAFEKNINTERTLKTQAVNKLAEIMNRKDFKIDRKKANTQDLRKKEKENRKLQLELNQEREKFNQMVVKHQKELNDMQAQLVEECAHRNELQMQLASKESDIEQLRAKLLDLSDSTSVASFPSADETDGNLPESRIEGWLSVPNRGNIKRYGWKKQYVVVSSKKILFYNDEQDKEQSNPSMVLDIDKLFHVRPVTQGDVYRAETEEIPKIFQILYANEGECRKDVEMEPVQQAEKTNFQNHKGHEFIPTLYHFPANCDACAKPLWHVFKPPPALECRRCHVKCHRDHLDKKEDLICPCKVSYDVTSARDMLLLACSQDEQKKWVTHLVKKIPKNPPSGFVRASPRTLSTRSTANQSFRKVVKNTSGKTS

Row | SMILES | inhibition [1] | inhibition [2] | inhibition [3] | inhibition [4] | inhibition [5] | inhibition [6] | inhibition [7] | inhibition [8] | inhibition [9] | inhibition [10] | inhibition [11] | inhibition [12] | inhibition [13] | inhibition [14] | inhibition [15] | inhibition [16] | inhibition [17] | inhibition [18] | inhibition [19] | inhibition [20]
1 | Nc1nc(-c2ccc(F)cc2)c(-c2ccc3ncccc3n2)s1 | 2.11% | 4.08% | 5.66% | 3.54% | 7.04% | 1.7% | 3.18% | 1.93% | 3.03% | 1.18% | 3.36% | 2.87% | 4.24% | 4.24% | 4.34% | 4.05% | 3.66% | 3.33% | 5.29% | 1.85%
2 | [O-][S+]1CCN(Cc2ccc(-c3ccc4ncnc(Nc5ccc(OCc6cccc(F)c6)c(Cl)c5)c4c3)o2)CC1 | 4.37% | 2.9% | 5.33% | 2.31% | 3.99% | 0.59% | 0.78% | 3.09% | 3.37% | 1.65% | 1.89% | 3.42% | 4% | -0.64% | 2.65% | 4.53% | 3.72% | 3.59% | 5.6% | 5.66%
3 | N#Cc1c(NC(=O)c2ccc(F)cc2)sc2c1CCCC2 | 1.82% | 0.42% | 2.62% | 1.41% | 2.35% | 0.9% | 2.51% | -0.44% | 1.7% | -0.96% | 0.81% | 0.29% | 2.65% | -3.36% | 0.76% | -0.34% | 1.54% | 1.88% | 1.54% | 0.31%
4 | COc1cccc(-n2ncc3c(N/N=C/c4ccc(F)cc4)ncnc32)c1 | 1.49% | 4.65% | 6.14% | 2.21% | 4.62% | 1.27% | 2.74% | 0.94% | 3.3% | 1.4% | 1.84% | 4.27% | 5.6% | 2.15% | 0.76% | 4.84% | 3.63% | 3.38% | 5.57% | -0.09%
5 | O=C(Nc1n[nH]c2cc(-c3ccc(F)cc3)ccc12)C1CC1 | 9.51% | 7.81% | 9.75% | 6.62% | 9.5% | 4.78% | 9.26% | 3.68% | 6.96% | 1.52% | 4.8% | 2.59% | 3.89% | 3.3% | 6.36% | 3.83% | 8.97% | 1.21% | 4.56% | 3.71%
6 | O=S(=O)(CCNCc1ccc(-c2ccc3ncnc(Nc4ccc(OCc5cccc(F)c5)c(Cl)c4)c3c2)o1)c1ccccc1 | 3.67% | 3.77% | 5.56% | 2.26% | 4.3% | 0.92% | 0.8% | 1.16% | 2.98% | 0.95% | 1.81% | 4.12% | 4.02% | 4.25% | 7.28% | 6.67% | 5.71% | 7.7% | 5.94% | 3.89%
7 | Cc1cccc(Nc2ncc(-c3ccccc3)o2)c1 | 4.38% | 2.08% | 3.95% | 2.35% | 2.99% | 0.91% | 3.43% | 2.17% | 2.67% | 1.32% | 2.13% | 1.63% | 2.62% | 3.96% | 2.16% | 0.65% | 1.3% | 3.82% | 4.04% | 4.67%
8 | CCN(CC)S(=O)(=O)c1ccc(OC)c(Nc2ncc(-c3ccccc3)o2)c1 | 2.02% | 1.64% | 2.3% | 0.82% | 5.22% | 0.74% | -0.03% | 0.64% | 1.51% | 1.64% | 2.89% | -0.03% | 3.29% | 0.96% | 1.93% | 4.69% | 0.56% | 1.56% | 3.48% | -5.76%
9 | COc1ccc2c(-c3ccnc(Nc4cccc(OC(F)(F)F)c4)n3)cnn2n1 | 2.92% | 3.74% | 8.15% | 2.26% | 3.67% | 1.3% | 1.1% | 1.43% | 2.43% | 1.53% | 3.03% | 3.35% | 2.06% | 6.82% | 9.02% | 5.66% | 4.44% | 4.09% | 7.03% | -7%
10 | COC(=O)c1sc(-n2cnc3cc(OC)c(OC)cc32)cc1OCc1ccccc1C(F)(F)F | 1.93% | 1.69% | 1.32% | 0.68% | 1.38% | 0.27% | 1.3% | 1.77% | 4.5% | 1.2% | 1.66% | 2.5% | 4.04% | 1.44% | 1.94% | 2.58% | 1.46% | 3.84% | 8.18% | -0.41%
11 | COc1cc(N2CCN(C(C)C)CC2)ccc1Nc1nc(Nc2ccc(F)cc2C(N)=O)c2cc[nH]c2n1 | 23.5% | 4.69% | 29.1% | 22% | 65.3% | 15% | 57% | 8.2% | 43.7% | 14.5% | 54.8% | -0.27% | 1.48% | 3.52% | -3.53% | 0.95% | 0.42% | 6.33% | 33.5% | 6.34%
